Rows were chosen to be rich in hits. Some 3.5% of all compounds tested hit in one or more screens of this group.
TEAD-YAP inh – TEAD-YAP interaction inhibition, primary screen, TEAD-YAP interaction inhibitor project, luminescence, HEK-TIYL cells; TEAD-Gal4/YAP UAS-luciferase luminescence; inhibition, % at 9.12 µM; hit rate 1.4% among 640,000; in the data active means inhibition above about 32%;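 further: 0% = median of test compound wells and 100% = reference inhibitor wells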
MITF primary – MITF inhibitors, primary screen, biochemical, AlphaScreen, human. AlphaScreen MITF homodimerization, bead proximity signal. inhibition, % at 2.6 µM. hit rate 0.91% among 650,000. AID 1259374, 2018; in the data active means inhibition above about 50%;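 further: 0% = vehicle wells with protein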
GPR151 ag – activators of human GPR151, primary screen, cell-based, PathHunter beta-arrestin, luminescence. G-protein coupled receptor 151 (Homo sapiens), Q8TDV0. PathHunter beta-arrestin GPR151 cells. activation, % at 11.2 µM. hit rate 1% among 650,000. AID 1508602, 2020; in the data active means activation above about 4.9%;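 further: 0% = median of compound wells and 100% = cells with positive control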
FBW7 activator – FBW7 E3 ligase activators, primary screen, biochemical, AlphaScreen, human | F-box/WD repeat-containing protein 7 (Homo sapiens), Q969H0 | normalized activity (activation), % at 26.1 µM | AlphaScreen FBW7–phospho-cyclin E peptide binding, activator screen | hit rate 0.13% among 650,000 | AID 1259310, 2017; in the data active means normalized activity above about 1.9%;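 further: purified mutant Fbw7 with reduced substrate affinity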
Target sequence (Q969H0 whole entry, looked up): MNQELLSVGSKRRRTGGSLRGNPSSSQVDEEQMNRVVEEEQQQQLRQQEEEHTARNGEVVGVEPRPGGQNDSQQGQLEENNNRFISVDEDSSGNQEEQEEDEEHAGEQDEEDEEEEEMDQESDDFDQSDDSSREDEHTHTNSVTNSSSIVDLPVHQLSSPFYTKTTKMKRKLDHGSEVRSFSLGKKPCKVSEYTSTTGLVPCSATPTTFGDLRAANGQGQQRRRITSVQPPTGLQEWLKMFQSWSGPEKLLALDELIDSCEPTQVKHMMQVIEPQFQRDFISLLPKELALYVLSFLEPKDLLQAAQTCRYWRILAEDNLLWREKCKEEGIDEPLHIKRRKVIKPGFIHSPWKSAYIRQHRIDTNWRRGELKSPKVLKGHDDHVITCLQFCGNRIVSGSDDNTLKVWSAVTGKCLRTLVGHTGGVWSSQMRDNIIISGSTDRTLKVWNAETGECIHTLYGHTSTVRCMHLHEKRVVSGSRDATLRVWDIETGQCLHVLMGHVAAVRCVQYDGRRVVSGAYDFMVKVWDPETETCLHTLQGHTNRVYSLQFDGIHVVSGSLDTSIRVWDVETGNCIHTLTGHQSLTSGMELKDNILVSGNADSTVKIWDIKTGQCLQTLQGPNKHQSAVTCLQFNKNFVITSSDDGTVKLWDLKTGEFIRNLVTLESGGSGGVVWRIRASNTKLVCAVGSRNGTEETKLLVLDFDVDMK
GPR151 conf act – GPR151 activators, triplicate retest, confirmation, cell-based, PathHunter beta-arrestin, luminescence | activation, % at 11.2 µM | shares compounds with GPR151 ag | AID 1508609, 2020 | GPR151 PathHunter beta-arrestin cells, 90 min; % of EA-reagent control over plate median | 6,700 tested, under 10 active;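 active means mean percent activation across replicates above the confirmation screen cutoff of 4.91%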
GPR119 ag – GPR119 activators in beta-arrestin cells, counter-screen for GPR151 activator project, cell-based, PathHunter beta-arrestin, luminescence, triplicate; shares compounds with GPR151 ag; 90 min; 0 = compound-well median, 100 = enzyme-acceptor control; activation, % at 11.2 µM; hit rate 0.3% among 6,700; AID 1508611, 2020;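 active means mean percent activation in the counterscreen above 29.09%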;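 further: counterscreen on off-target GPR119 to flag nonselective hits from the GPR151 activator screen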
* marks the source's active call; other numbers are inactive results; . = no result shown; ! = not active in a repeat.

SMILES	TEAD-YAP inh	MITF primary	GPR151 ag	FBW7 activator	GPR151 conf act	GPR119 ag
S=C(NCc1ccccn1)Nc1cccc(Cl)c1	-41	-2	10.0*	0	1	9
COc1cc(CNc2ccc3ncc(-c4cccnc4)n3n2)cc(OC)c1OC	-17	5	7.8*	0	1	4
Cc1cc2oc(C(=O)NCCc3ccc(S(N)(=O)=O)cc3)c(C)c2cc1C	10	9	10.0*	0	1	-3
CCN(CC)c1nc(Nc2ccccc2)nc(Nc2ccc(-n3ccnc3)cc2)n1	-6	8	6.6*	0	0	4
C=CCn1c(C)cn2c3c(=O)n(CC(N)=O)c(=O)n(C)c3nc12	2	-8	2	0	.	.
COc1cc(N(C)C)c([N+](=O)[O-])cc1C(=O)NCCN1CCN(c2ccccc2)CC1	3	8	5.8*	1	1	-1
O=C(NCc1ccccc1)C1(c2ccccc2)CCN(S(=O)(=O)c2ccccc2)CC1	5	-8	5.6*	0	0	-12
O=C(NCc1ccco1)c1ccccc1C(F)(F)F	5	-11	0	0	.	.
COc1ccccc1NC(=O)CN(C)S(=O)(=O)c1ccccc1	1	-30	0	0	.	.
NS(=O)(=O)c1ccc(CCNC(=O)c2cccc(C#CC3(O)CCCCC3)c2)cc1	0	-9	5.0*	0	1	-5
CCOC(=O)c1[nH]c(C)c(C(=O)Nc2c(C)n(C)n(-c3ccccc3)c2=O)c1C	1	10	6.5*	0	-1	-3
CCOc1cc(/C=C2\C(=O)NC(=O)N(c3ccc(Br)c(C)c3)C2=O)ccc1O	5	3	5.0*	0	0	-6
O=C(Nc1ccncc1)c1cc(-c2ccncc2)nc2ccccc12	-15	-5	5.2*	0	3	15
O=C(CSc1n[nH]c(-c2ccncc2)n1)c1ccc(Cl)cc1	2	-12	5.0*	0	-1	-6
Cc1ccc2occ(C(=O)c3ccccc3Cl)c(=O)c2c1	11	10	7.7*	0	1	-6
COc1ccc(Cl)cc1S(=O)(=O)NC(C)c1ccccc1 (centres undefined)	-1	1	1	0	.	.
COC(=O)C(C(=O)Nc1ccccc1C)C1CCCC1 (centres undefined)	-6	7	0	0	.	.
CNC(=O)c1cc(-c2ccc(C)cc2)nc2ccccc12	-5	11	5.4*	1	-2	-13
CC/C(C)=N/NC(=O)CNS(=O)(=O)c1ccc(Cl)cc1	4	10	-1	0	.	.
O=C(Nc1cccc(Cl)c1Cl)N[C@H]1C[C@H]2C(=O)N3CCC[C@@H]3C(=O)N2C1	3	15	-1	1	.	.
CCOc1ccc(-c2nnn(CC(C)=O)n2)cc1	-68	-9	10.0*	0	0	14
Cc1ccc(-c2nnc(C3CCN(S(=O)(=O)c4ccc(Cl)s4)CC3)o2)cc1	5	0	7.0*	0	0	-1
COc1cccc2cc(C(=O)OCC(=O)Nc3ccc(Br)cc3)c(=O)oc12	-38	3	2	0	.	.
Cc1ccc2c(=O)cc(-c3cc(C(=O)O)cc4c3OCOC4)oc2c1	10	14	0	0	.	.
CCOc1ccc(-c2nnn(CC(C)=O)n2)cc1OCC	-53	5	0	0	.	.
SMILES	TEAD-YAP inh	MITF primary	GPR151 ag	FBW7 activator	GPR151 conf act	GPR119 ag
O=c1[nH]c2nc[nH]c(=O)c2[nH]1	-2	-10	-1	0	.	.
O=[N+]([O-])c1ccccc1CNc1ccc(F)c(Cl)c1	-10	7	5.9*	0	0	0
Cc1cccc(C2N(Cc3ccccc3)CCCN2Cc2ccccc2)n1	-6	4	5.4*	0	0	-4
O=C(O)CN(CCN(CC(=O)O)CC(=O)O)CCN(CC(=O)O)CC(=O)O	6	41	8.1*!	0	1	10
COc1cc(NC(=O)CN(C)S(=O)(=O)c2ccc3ccccc3c2)c(OC)cc1Cl	-2	0	5.8*	0	-1	-16
Cc1cc(NC(=O)Cn2cc([N+](=O)[O-])cn2)n(-c2ccccc2)n1	-13	-3	3	0	.	.
CCOc1ccc(C(=O)Nc2ccc(Br)cc2)cc1[N+](=O)[O-]	2	-7	-1	0	.	.
C=CCNC(=O)C1CCN(C(=O)NCc2ccccc2)CC1	1	0	10.0*	0	0	-1
C=C1C(=O)OC2CC3(C)CCCC(C)C3=CC12 (centres undefined)	11	6	6.2*!	0	1	3
COc1cccc(CN2CCN(Cc3cccs3)C(CCO)C2)c1 (centres undefined)	-5	-3	0	0	.	.
COc1ccc(-c2noc(CCCC(=O)Nc3ccc(NC(C)=O)cc3)n2)cc1OC	3	11	-1	1	.	.
C[C@H]1C(=O)N2CCN(Cc3ccc(F)c(F)c3)C[C@@H]2C(=O)N1C	-4	-6	6.8*	0	-1	5
COc1cc(CNC(=O)CCCC/C=C/C(C)C)ccc1O	-12	-7	7.6*!	0	0	-6
COc1cccc(NC(=O)CN(C2=NC3CS(=O)(=O)CC3S2)c2ccccc2F)c1 (centres undefined)	4	4	5.0*	0	0	-7
CCOC(=O)c1ccc(CN(Cc2ccc(C)cc2)S(=O)(=O)c2cccc(Cl)c2Cl)cc1	3	24	0	1	.	.
CCC1Oc2ccc(C)cc2N(CC(=O)O)C1=O (centres undefined)	1	2	0	0	.	.
CCOC(=O)c1[nH]c(C)c(C(=O)Nc2ccc(C)c(C)c2)c1C	4	-6	5.0*	0	0	4
O=C(Nc1c(Cl)cccc1Cl)N[C@H]1C[C@H]2C(=O)N[C@H](Cc3ccccc3)C(=O)N2C1	8	9	2	0	.	.
COc1ccc(CCNC(=O)c2ccc3c(c2)ncn3-c2ccc(C)cc2C)cc1OC	15	11	0	0	.	.
CCN(CC(N)=O)S(=O)(=O)c1cc(Cl)ccc1Cl	-3	-15	5.0*	0	1	3
Cc1cc(C(=O)NCCc2ccc(S(N)(=O)=O)cc2)cs1	-6	-5	1	0	.	.
COc1ccc(-c2nc3n(n2)C(c2ccc(OC)cc2OC)C(C(N)=O)=C(C)N3)cc1 (centres undefined)	-2	-2	7.4*	0	1	-10
CCOC(=O)[C@H](CCc1ccccc1)N[C@@H](C)C(=O)N1[C@H](C(=O)O)C[C@@H]2CCC[C@@H]21	7	-3	7.0*!	0	2	12
Cc1ccc(C2=NN(C(=O)c3cccnc3)C(c3ccccc3F)C2)cc1 (centres undefined)	18	0	0	0	.	.
